Rows were chosen to be rich in hits. Some 5.7% of all compounds tested hit in one or more screens of this group.
Myeloid diff MLP: myeloid differentiation induction; calls only at 10 µM; ER-HoxA9 myeloid progenitors, lysozyme-GFP differentiation, flow cytometry; 360,000 compounds, 1% hits;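 active = normalized GFP-positive differentiation at or above the plate's own cutoff, the solvent-only control mean plus 3 SD; inconclusive = no clear call, values can overlap the other calls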;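 note: cells exposed to compound for four days before flow analysis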
NR3A LBD binder: NR3A (human) ligand-binding domain modulation; NR3A LBD differential scanning fluorimetry, Tm shift; 0% = protein alone, 100% = glycine-bound protein; Tm shift relative to glycine control, % at 25 µM; 340,000 compounds, 2.5% hits;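 active = melting temperature shift of at least 10% of the positive control shift, at one fixed dose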
FAS-TE inh: blocks the thioesterase domain of human fatty acid synthase; P49327; recombinant FAS-TE, OMFH fluorogenic substrate, fluorescence endpoint; inhibition, % at 15 µM; 360,000 compounds, 0.67% hits;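 active = compounds whose normalised, plate-corrected inhibition of enzyme fluorescence in the single-dose primary screen is 50% or more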
Target sequence (P49327 whole entry, looked up, the tested form may be a part): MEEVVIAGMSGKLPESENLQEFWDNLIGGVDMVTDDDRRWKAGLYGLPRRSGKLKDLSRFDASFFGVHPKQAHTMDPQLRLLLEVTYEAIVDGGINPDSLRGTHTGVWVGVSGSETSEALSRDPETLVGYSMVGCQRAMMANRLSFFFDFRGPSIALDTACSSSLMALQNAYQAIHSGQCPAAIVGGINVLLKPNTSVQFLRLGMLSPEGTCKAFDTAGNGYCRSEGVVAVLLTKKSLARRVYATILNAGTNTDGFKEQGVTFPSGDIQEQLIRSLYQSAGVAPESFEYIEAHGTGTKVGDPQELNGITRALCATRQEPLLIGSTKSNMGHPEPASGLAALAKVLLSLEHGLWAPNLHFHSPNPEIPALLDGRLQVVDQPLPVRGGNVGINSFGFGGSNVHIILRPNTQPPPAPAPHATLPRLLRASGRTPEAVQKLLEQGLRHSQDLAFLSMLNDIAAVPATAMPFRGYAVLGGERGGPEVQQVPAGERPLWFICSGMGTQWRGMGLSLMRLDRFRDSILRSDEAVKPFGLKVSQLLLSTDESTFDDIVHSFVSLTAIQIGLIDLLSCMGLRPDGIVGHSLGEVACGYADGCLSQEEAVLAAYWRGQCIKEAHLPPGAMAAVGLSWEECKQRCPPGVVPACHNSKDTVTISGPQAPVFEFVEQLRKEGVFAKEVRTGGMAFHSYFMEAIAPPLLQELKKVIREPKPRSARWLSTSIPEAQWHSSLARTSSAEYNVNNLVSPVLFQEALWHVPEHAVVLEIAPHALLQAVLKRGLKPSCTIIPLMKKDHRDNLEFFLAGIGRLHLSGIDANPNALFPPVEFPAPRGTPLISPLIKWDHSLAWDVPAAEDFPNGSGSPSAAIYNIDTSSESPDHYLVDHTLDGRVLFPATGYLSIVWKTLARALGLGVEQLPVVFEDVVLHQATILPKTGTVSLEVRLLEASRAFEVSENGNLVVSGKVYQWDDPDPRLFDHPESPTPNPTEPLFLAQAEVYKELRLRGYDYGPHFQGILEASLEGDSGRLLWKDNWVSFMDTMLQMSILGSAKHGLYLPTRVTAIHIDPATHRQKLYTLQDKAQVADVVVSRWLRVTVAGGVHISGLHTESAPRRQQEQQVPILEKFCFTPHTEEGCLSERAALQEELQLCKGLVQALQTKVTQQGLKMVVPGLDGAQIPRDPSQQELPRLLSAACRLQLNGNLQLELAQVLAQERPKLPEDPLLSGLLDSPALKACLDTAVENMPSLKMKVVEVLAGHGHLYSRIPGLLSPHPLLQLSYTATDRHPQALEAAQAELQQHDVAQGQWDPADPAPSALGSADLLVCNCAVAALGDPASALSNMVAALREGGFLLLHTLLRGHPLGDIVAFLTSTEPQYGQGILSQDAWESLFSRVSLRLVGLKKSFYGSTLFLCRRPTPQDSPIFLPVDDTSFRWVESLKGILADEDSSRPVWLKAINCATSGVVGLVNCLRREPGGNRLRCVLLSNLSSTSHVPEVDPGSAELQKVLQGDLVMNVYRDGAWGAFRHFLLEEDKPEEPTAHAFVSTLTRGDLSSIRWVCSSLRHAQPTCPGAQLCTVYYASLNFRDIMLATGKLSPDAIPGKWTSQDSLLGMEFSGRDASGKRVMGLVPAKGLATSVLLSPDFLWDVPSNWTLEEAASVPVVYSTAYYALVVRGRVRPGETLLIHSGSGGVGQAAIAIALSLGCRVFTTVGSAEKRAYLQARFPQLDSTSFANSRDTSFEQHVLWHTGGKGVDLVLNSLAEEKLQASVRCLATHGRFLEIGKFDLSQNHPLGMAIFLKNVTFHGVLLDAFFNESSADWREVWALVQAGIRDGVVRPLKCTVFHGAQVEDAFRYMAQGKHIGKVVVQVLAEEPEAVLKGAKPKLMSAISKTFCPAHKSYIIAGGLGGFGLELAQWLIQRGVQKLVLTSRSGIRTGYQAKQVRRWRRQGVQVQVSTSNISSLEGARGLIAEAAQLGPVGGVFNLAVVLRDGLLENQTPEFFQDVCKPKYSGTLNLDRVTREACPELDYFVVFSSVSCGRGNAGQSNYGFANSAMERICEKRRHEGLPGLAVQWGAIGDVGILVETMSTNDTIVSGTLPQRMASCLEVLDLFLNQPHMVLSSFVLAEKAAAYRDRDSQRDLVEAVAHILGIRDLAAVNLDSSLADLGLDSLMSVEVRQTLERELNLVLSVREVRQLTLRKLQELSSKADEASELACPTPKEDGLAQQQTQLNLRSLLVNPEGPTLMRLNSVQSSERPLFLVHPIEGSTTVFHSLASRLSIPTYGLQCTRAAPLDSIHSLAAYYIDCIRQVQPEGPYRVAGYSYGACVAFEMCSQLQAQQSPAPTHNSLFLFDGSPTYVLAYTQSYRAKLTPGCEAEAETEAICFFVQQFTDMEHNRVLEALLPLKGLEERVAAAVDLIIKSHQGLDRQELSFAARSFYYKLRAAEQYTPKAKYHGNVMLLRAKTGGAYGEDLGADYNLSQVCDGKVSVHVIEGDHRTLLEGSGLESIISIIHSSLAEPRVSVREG
MPTP inh: permeability transition pore inhibition. AID 602449. isolated mouse mitochondria, Ca2+ swelling absorbance, 30 min. inhibition, % at 10 µM. 360,000 compounds, 1.4% hits;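 active = inhibition of 50% or more, scaled per plate between neutral and stimulator controls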
rCAG RNA binder: r(CAG) repeat RNA binding. TO-PRO-1 dye displacement fluorescence. inhibition, % at 3 µM. 370,000 compounds, 1.3% hits. AID 651821;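 active = inhibition above the plate cutoff, the mean of all test compounds on that plate plus 3 SD, cut at about 35% in these data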;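 note: higher means more dye released from RNA so lower well fluorescence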
MPTP counter: Rhodamine 123 counter-screen of mitochondrial pore hits; isolated mitochondria, membrane potential, Rhodamine 123 fluorescence; AID 624504; shares compounds with MPTP inh; 5,000 compounds, 78% hits; inhibition, % at 10 µM; in the data active = inhibition above about 22%
MPTP abs DR: MPTP inhibition, dose response swelling confirmation | shares compounds with MPTP inh | isolated mitochondria swelling, absorbance | IC50, µM | 780 compounds, 58% hits | AID 651561; in the data active = IC50 below about 20 µM
MPTP cs DR: MPTP inhibitor counter-screen activity, dose response. shares compounds with MPTP inh. isolated mitochondria counterscreen, fluorescence read-out. IC50, µM. 780 compounds, 49% hits. AID 651564; in the data active = IC50 below about 80 µM
Each line names hits and unclear results; the compound was inactive in the other large screens (follow-up assays come after a bar, where shown).

O=C(CSc1ncnc2ccccc12)c1ccc2c(c1)OCCO2	MPTP inh 58 | MPTP counter 65
O=S(=O)(c1cccc(NC(=S)N2CCN(c3ccc(F)cc3)CC2)c1)C(F)F	MPTP inh 67 | MPTP counter 61
COc1cc(/C=C(\CC(=O)O)c2nc3ccccc3s2)cc(OC)c1O	none
COc1cc(C2SCCS2)cc(Br)c1Oc1ncccc1[N+](=O)[O-]	MPTP inh 58 | MPTP counter 33
CCOc1ccc(-n2c(SCC(=O)Nc3nccs3)nnc2-c2ccoc2C)cc1	none
Cc1nnc(SCc2cccc([N+](=O)[O-])c2)s1	none
Cc1ccc(OCC(=O)Nc2ccncc2)c(C)c1	MPTP inh 73 | MPTP counter 48
CCc1nnc(NS(=O)(=O)c2ccc(NC(=S)NC(=O)/C=C/c3ccc(C(C)C)cc3)cc2)s1	NR3A LBD binder 15.0, FAS-TE inh 51.0, MPTP inh 65.6 (no result: rCAG RNA binder) | MPTP counter 41.6
CCOC(=O)[C@H](CCc1ccccc1)N[C@@H](C)C(=O)N1Cc2cc(OC)c(OC)cc2C[C@H]1C(=O)O	none (no result: Myeloid diff MLP, NR3A LBD binder, FAS-TE inh, MPTP inh)
COc1ccc(CC(=O)Nc2cccc(-c3csc(C)n3)c2)cc1	MPTP inh 104 (no result: Myeloid diff MLP) | MPTP counter inactive | MPTP abs DR inactive | MPTP cs DR inactive
CCOC(=O)C1=C(C(=O)OCC)C2N(Cc3ccc(Br)cc3)c3ccccc3[C@@]23C[C@@H](C(=O)OC)N(S(=O)(=O)c2ccc(Br)cc2)C3=N1 (stereo partly drawn)	none (no result: Myeloid diff MLP, NR3A LBD binder, FAS-TE inh, MPTP inh)
CCCC1C(c2ccco2)NC(c2ccco2)CC1(C)O (stereo not drawn)	MPTP inh 78 | MPTP counter inactive | MPTP abs DR inactive | MPTP cs DR inactive
CCCCN1C(=N)N([C@@H](CCC)CN2CCC[C@H]2CN2C(N)=NC[C@@H]2Cc2ccccc2)C[C@H]1[C@H](C)CC	MPTP inh 81 | MPTP counter inactive
O=C(Cc1ccccc1)N1O[C@H]2C=C[C@@H]1C2	none (no result: Myeloid diff MLP, NR3A LBD binder, FAS-TE inh, MPTP inh)
Cc1ccc(C)c(OCC(=O)Nc2nonc2NC(=O)COc2cc(C)ccc2C)c1	MPTP inh 90 | MPTP counter 84
COc1ccc(C(CNC(=O)c2oc3ccc(Br)cc3c2C)N2CCCCC2)cc1 (stereo not drawn)	MPTP inh 85.5 | MPTP counter inactive | MPTP abs DR 16.5 | MPTP cs DR inactive
O=C(CSc1nnc(-c2ccccc2)n1Cc1ccco1)Nc1ccc(S(=O)(=O)N2CCCC2)cc1	none
Cc1cc(N2CCN(CC(C)(C)O)C[C@H]2C)ccc1N1CCN(CC(C)(C)O)[C@H](C)C1	none (no result: Myeloid diff MLP, NR3A LBD binder, FAS-TE inh, MPTP inh)
Cc1c(Cl)cccc1NC(=S)NCC1COc2ccccc2O1 (stereo not drawn)	MPTP inh 63 | MPTP counter 93
Cc1c(Cl)cccc1NC(=S)NCc1ccccc1Cl	MPTP inh 84 | MPTP counter 94
O=C(Nc1cccc(C(=O)O)c1)/C(=C\c1ccc2c(c1)OCO2)NC(=O)c1ccccc1	none
CCc1ccc(OCC(O)CN2CCN(c3ccccc3)CC2)cc1 (stereo not drawn)	none
Cc1ccc2sc(N(CCCN(C)C)C(=O)c3ccc(S(=O)(=O)N(C)C4CCCCC4)cc3)nc2c1C	MPTP inh 88 | MPTP counter inactive
O=C1CCc2ccc(OCCCCN3CCN(c4cccc(Cl)c4Cl)CC3)cc2N1	MPTP inh 79.7 | MPTP counter 20.3
O=c1c2ccccc2nc2n1-c1ccccc1CCC2	none
COc1ccc(/C(C)=N/OCC(=O)N=Nc2c(O)[nH]c3ccc(Br)cc23)cc1	MPTP inh 57.3 | MPTP counter inactive | MPTP abs DR inactive | MPTP cs DR 10
Cc1cc(C)cc(NC(=O)CN2CCC(C(=O)c3ccccc3)CC2)c1	none
Cc1ccc(CNC(=O)c2cc(-c3cc(C)cc(C)c3O)n[nH]2)cc1	NR3A LBD binder 11.5, MPTP inh 88.0 | MPTP counter 72.8
O=C(/C=C(\Nc1cc(Cl)c(Cl)c(Cl)c1)c1ccccc1)c1ccccc1	none (no result: Myeloid diff MLP, NR3A LBD binder, FAS-TE inh, MPTP inh)
S=C(Nc1ccc(Br)cc1)N1CCn2cccc2C1c1cccnc1 (stereo not drawn)	MPTP inh 97.1 | MPTP counter 91.7
CCOc1ccc(NC(=O)c2cccc(NC(=O)c3ccccc3)c2)cc1	none
Cc1ccc(CNC(=S)Nc2ccc(C)c([N+](=O)[O-])c2)cc1	NR3A LBD binder 11, MPTP inh 102 | MPTP counter 98
Cc1ccccc1C(=O)N[C@H](C(=O)N1CCC[C@H]1C(=O)NCc1ccccc1)c1ccccc1	none (no result: Myeloid diff MLP, NR3A LBD binder, FAS-TE inh, MPTP inh)

Screening results from PubChem BioAssay.
